Our source for the z-score values is PubChem BioAssay AID488969 (Vanderbilt High Throughput Screening Facility, 2010).

SMILES strings stand for the structures. The full ranking holds about 110,000 compounds; the median of “z-score” is about -0.1, and the highest 2% start at about 2. This excerpt belongs to a sample that is enriched for the highest values. Active and inactive are the calls of the source.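 The calls were made as follows: active = z-score in the third read window above 3 or below -3; inactive = the rest.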

Sequence of Metabotropic glutamate receptor 8 (Rattus norvegicus) (P70579 whole entry, looked up): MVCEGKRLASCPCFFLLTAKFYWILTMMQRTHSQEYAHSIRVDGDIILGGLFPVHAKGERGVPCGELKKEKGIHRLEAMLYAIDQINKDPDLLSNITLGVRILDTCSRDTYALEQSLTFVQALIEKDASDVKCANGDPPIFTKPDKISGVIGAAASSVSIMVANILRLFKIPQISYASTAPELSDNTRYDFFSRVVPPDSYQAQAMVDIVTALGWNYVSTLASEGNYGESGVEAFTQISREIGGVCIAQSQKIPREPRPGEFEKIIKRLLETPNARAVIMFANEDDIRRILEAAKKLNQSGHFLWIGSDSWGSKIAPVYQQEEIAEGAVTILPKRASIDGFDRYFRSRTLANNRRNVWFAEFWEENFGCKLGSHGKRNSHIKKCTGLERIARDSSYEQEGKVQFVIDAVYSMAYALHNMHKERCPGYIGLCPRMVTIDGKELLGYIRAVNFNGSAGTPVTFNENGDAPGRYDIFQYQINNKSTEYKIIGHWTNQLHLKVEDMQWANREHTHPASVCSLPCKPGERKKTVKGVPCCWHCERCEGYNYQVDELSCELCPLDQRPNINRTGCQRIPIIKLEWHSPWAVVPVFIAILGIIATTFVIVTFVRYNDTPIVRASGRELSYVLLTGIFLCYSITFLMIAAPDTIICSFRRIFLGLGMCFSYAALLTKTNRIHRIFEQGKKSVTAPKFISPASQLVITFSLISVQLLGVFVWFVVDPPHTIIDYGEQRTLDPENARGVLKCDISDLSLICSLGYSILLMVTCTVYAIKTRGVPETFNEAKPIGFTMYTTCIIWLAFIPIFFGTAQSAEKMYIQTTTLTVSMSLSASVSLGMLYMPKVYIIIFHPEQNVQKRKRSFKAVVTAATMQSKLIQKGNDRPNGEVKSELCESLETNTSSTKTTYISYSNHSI

The test addresses Metabotropic glutamate receptor 8 (Rattus norvegicus) (UniProt P70579). The test can be described thus: rat mGluR8 modulators via GIRK flux, primary screen, cell-based, thallium flux, HTS (AID 488969). To be noted: HEK293 rat mGluR8, GIRK (G protein-gated inwardly rectifying potassium channel) thallium flux, FluoZin2; at 10 µM; stronger effect = higher value; submaximal glutamate (EC20) added with thallium.
Take `CC1CCCN(S(=O)(=O)c2ccc(C(=O)Nc3ccccc3-c3nc4ccccc4[nH]3)cc2)C1` (centres undefined): the z-score was -0.205. On to `Cc1ccc(NC(=S)NNC(=O)c2cn(C)nc2C)cc1`, for which the z-score amounted to 0.188. Under `CCCn1c(NC(=S)Nc2ccccc2)nc2ccccc21` stands 2.89; under `O=C(CSc1ccc(-c2ccccc2)nn1)c1ccccc1`, 0.0905.

`O=C(O)C1CCCCC1C(=O)Nc1ccccc1Cl` (centres undefined) came in with a z-score of -0.189. Under `Cn1c(C(=O)NCCN2CCc3ccccc3C2)cc2c(=O)n(C)c3ccccc3c21` stands 2.7. Under `CCN(CC)C(=O)c1cnn(-c2ccccc2)c1NC(=O)c1cccs1` stands -0.27; under `O=C(CSc1nnc(NC(=O)C2CCC2)s1)Nc1ccc(N2CCOCC2)cc1`, -0.322; under `COC(=O)c1c(NC(=O)c2ccco2)sc2c1CCC2`, -0.464.

The compound `Cn1c(-c2cc3c(C(F)(F)F)nn(C)c3s2)n[nH]c1=S` had a z-score of -0.114. Under `CCc1ccc(-c2nc(CN3CCCC(C(=O)NCCc4ccc(OC)c(OC)c4)C3)c(C)o2)cc1` (centres undefined) stands 2.2; under `COc1ccc(N2CCN(CCNC(=O)Nc3ccc(Cl)cc3)CC2)cc1`, 0.451; under `Cc1cc(=O)n2[nH]c(-c3ccccc3Cl)cc2n1`, -0.0492. As to `CCOC(=O)CSc1nnc(NC(=O)c2cccc([N+](=O)[O-])c2C)s1`, the z-score was 0.774. With `CCOc1ccccc1N1CCN(C(=S)Nc2ccc(S(N)(=O)=O)cc2)CC1`, the z-score is -0.356. Under `CN(C1CCCCC1)S(=O)(=O)c1ccc2c(c1)c(=O)c(C(=O)N1CCc3ccccc3C1)cn2C` stands -1.33; under `Clc1ccc(CN2C3=NCCCN3c3ccccc32)cc1`, 0.436; under `O=C(CSc1ccc2ccccc2c1Br)Nc1cccc(S(=O)(=O)NC2=NCCCCC2)c1`, 14.5 (active). Under `Cc1sc(NC(=O)c2ccco2)c(CN2CCN(c3ccccc3)CC2)c1C` stands -0.213; under `COc1ccc(C2/C(=C(\O)c3ccc(OC)c(Cl)c3)C(=O)C(=O)N2CCN(C)C)cc1` (centres undefined), -0.505; under `Cc1ccsc1C(=O)Nc1nnc(-c2ccco2)o1`, 0.832. As for `CCCn1nc2cc(C(=O)NCCc3ccc(C)cc3)ccc2c1OCC`, the z-score was 2.73.

On to `CC(=O)c1c(C)[nH]c(C(=O)CSc2nnc(-c3ccccc3)o2)c1C`, for which the z-score was -0.229. Compound `CCCCc1ccc(Nc2ncnc3nc[nH]c23)cc1` registered a z-score of 2.82. Under `COC(=O)Cn1c(=NC(=O)c2ccc(OC)cc2)sc2cc(OC)ccc21` stands -0.189; under `Cc1[nH]c(=O)[nH]c(=O)c1/C=C/C(=O)OCC(C)C`, 0.104. Under `CCCCCCCCCCn1c2c(c(=N)c3c1CCC3)CCC2` stands 0.554; under `CCCCCC(=O)NC(=S)NNC(=O)c1ccc([N+](=O)[O-])cc1`, 2.66. Under `COc1ccccc1CNS(=O)(=O)c1c(C)[nH]c(=O)[nH]c1=O` stands 0.0871; under `CCOC(=O)N1CCN(c2cc(=O)n(-c3ccc(OCC)cc3)c(=O)[nH]2)CC1`, -0.000123; under `CC(=O)Nc1ccc(OC(=O)c2cc3cc(Br)cc(Br)c3oc2=O)cc1`, -0.128.

Compound `Cc1cc(C(=O)NC(C)c2ccc3c(c2)OCO3)cs1` (centres undefined) gave a z-score of 0.0632. As for `Clc1ccc(C2=Nn3c(nnc3-c3cccs3)SC2)cc1`, the z-score is -0.153.

Consider `S=C(NN=C(C1CC1)C1CC1)Nc1ccccc1`, for which the z-score is 4.43 (active). Turning to `Fc1ccc(C(c2nnnn2Cc2cccs2)N2CCN(C3CCCC3)CC2)cc1` (centres undefined), the z-score was 1.73.

For the compound `CC1CCN(S(=O)(=O)c2ccc3c(c2)oc(=O)n3CC(=O)N2c3ccccc3CC2C)CC1` (centres undefined), the z-score is 0.0729. Under `FC(F)(F)c1cccc(NC(=S)NCc2ccccn2)c1` stands 0.164.

`NCCCCCc1nnc(SCc2ccc(Cl)cc2Cl)o1` yielded a z-score of 2.74. Under `COc1ccccc1C(=O)Nc1nnc(-c2ccc3c(c2)CCCC3)o1` stands -0.536; under `CCn1c(NC(=S)Nc2ccccc2)nc2ccccc21`, 15.2 (active).

On to `S=c1nc(-c2ccccc2)n(Cc2ccco2)c2c1CCCC2`, for which the z-score was found to be 2.16. Under `COc1ccc(S(=O)(=O)N(C)CC(=O)Nc2ccccc2OC)cc1` stands -0.484; under `C/C(=N\NC(=S)NCc1ccccc1)c1ccc2ccccc2c1`, 2.12. Under `CC1=CC(c2ccccc2)n2nc(N3C(=O)C4CC=CCC4C3=O)nc2N1` (centres undefined) stands -0.783; under `Nc1ccc(Cl)c(-c2nc3ncccc3o2)c1`, 0.714.

`CCCC(=O)NCc1ccc2c(c1)cc(C)n2C`: the z-score was -0.371. Under `Cc1cc(C)n(-c2nc3ccccc3nc2N2CCN(C(=O)c3ccc(Cl)cc3)CC2)n1` stands -1.16; under `Cc1ccc(S(=O)(=O)NCCNC(=O)C2CCCNC2=O)cc1` (centres undefined), 2.41. Under `CCOC(=O)c1cc(-c2ccccc2)sc1NC(=O)C(C)OC(=O)c1cccnc1OCC` (centres undefined) stands 0.0703; under `COc1ccc(S(=O)(=O)N(C)CC(=O)Nc2ccc3c(c2)OCO3)cc1`, 0.0177; under `CN(C(=O)c1ccccn1)c1nnc(-c2ccncc2)s1`, -0.931. Under `CC(=O)c1c(C)[nH]c(C(=O)N2CCN(C(=O)c3ccco3)CC2)c1C` stands -0.564; under `COc1ccc(-c2cc(C#N)nc(N3CCNCC3)n2)cc1`, 2.07.

For the compound `Cc1ccc(SC(C)C(=O)Nc2ccc(S(=O)(=O)N3CCOCC3)cc2)cc1` (centres undefined), the z-score is 6.05 (active).

On to `O=C(NCC(=O)N(c1ccccc1)C(C(=O)NC1CCCC1)c1ccncc1)c1ccco1` (centres undefined), for which the z-score is -0.115.

In the case of `O=S(=O)(Cc1ccccc1Cl)Nc1ccccn1`, the z-score was 1.91. Under `O=S(=O)(c1ccccc1)n1nc(-c2ccccc2)nc1NCc1ccco1` stands -0.0427; under `Cc1scc(-c2n[nH]c(=S)n2Cc2ccccc2)c1C`, 0.854; under `COc1cc(NC(=O)c2cc(OC)c(OC)c(OC)c2)c(OC)cc1NC(=O)CN1CCCCC1`, -2.33. Under `COC(=O)c1cc(NC(=O)c2cc(C)oc2C)cc(C(=O)OC)c1` stands 0.433. Under `COc1ccccc1C(=O)NCC1CCN(c2ccc(S(=O)(=O)N3CCOCC3)cc2)CC1` stands -0.35; under `OCc1nc2ccccc2n1C/C=C/c1ccccc1`, 0.00864; under `CCOC(=O)c1c(CN2CCN(Cc3ccccc3)CC2)n(C)c2cc(Br)c(OC)cc12`, 0.132.

Regarding `COC(=O)c1sccc1NC(=O)c1c(C)cc(=O)oc1C`, the z-score is -0.28. Under `O=P(c1ccccc1)(c1ccccc1)N(c1ccccc1)c1ccccc1` stands -0.752. Under `S=C(Nc1cccc(Cl)c1)Nc1cccc2cnccc12` stands 2.74. Under `CC(C)(C)C(=O)NC(=S)NCc1ccccc1` stands -0.201.

For `CSc1cccc(NC(=O)CN(c2cc(C)ccc2C)S(C)(=O)=O)c1`, the z-score is 1.11. Under `O=C(CSc1nc2c(c(C(F)(F)F)n1)CCc1ccccc1-2)NCc1ccc(F)cc1` stands 0.759.

For `CC(C)CCn1c(S(=O)(=O)O)nc2ccccc21`, the z-score is 3.16 (active). Under `CNC(=O)CCCc1nc(-c2ccccc2Cl)no1` stands 0.0193; under `CCCC(=O)NC(=S)Nc1ccc(Cl)cn1`, 0.131.

As to `CCc1nc(SCC(=O)Nc2cc(C)on2)c2c(C)c(C)sc2n1`, the z-score was -0.346. Under `C/C(=N\NC(=O)c1cccc(N/N=C(\C)c2ccccc2)c1)c1ccccc1` stands -0.529; under `CN(C(=O)c1ccncc1)c1nnc(-c2cnccn2)s1`, -0.251; under `O=C(CCS(=O)(=O)c1ccc(Br)cc1)Nc1cc(F)ccc1F`, -0.0256. Under `CC(=O)N1CCCc2cc(S(=O)(=O)N(C)Cc3ccccc3)ccc21` stands 0.884.

As for `CCC(C)Nc1nc(CN2CCOCC2)nc2sc3c(c12)CCC3` (centres undefined), the z-score stood at -0.57.

On to `CCOC(=O)c1sc(NC(=O)CN(CC)CC)c(C(=O)OCC)c1C`, for which the z-score is -0.132.

For `COc1ccc(-c2nnc(SCC(=O)N3CCCc4ccccc43)o2)cc1OC`, the z-score is 0.39. Under `CCOCC(=O)Nc1nc(-c2ccccc2)c(CC)s1` stands -0.107; under `O=c1[nH]cnc2scc(-c3ccc(F)cc3)c12`, -0.0775; under `O=C(NN1C(=O)C2C3C=CC(C4CC34)C2C1=O)c1ccc(Cl)cc1Cl` (centres undefined), -0.0308. Regarding `O=S(=O)(Nc1ccc2nc(-c3ccc(Br)o3)[nH]c2c1)c1ccccc1`, the z-score was -0.849. Under `CCc1nnc2sc(-c3cc(-c4ccccc4)nc4ccccc34)nn12` stands -0.507; under `C=CCn1c(=N)n(CC(=O)OCC)c2ccccc21`, 0.534; under `Cc1ccc(N2C(=S)N=C(Nc3ccccc3C)C23CCOC(C)(C)C3)cc1` (centres undefined), 15 (active). Under `COc1cccc(NC(=O)COC(=O)c2c3c(nc4ccccc24)CCC(C)C3)c1` (centres undefined) stands -0.604. Under `Cc1csc(SCC(=O)N2CCN(S(=O)(=O)c3ccc(Cl)cc3)CC2)n1` stands 0.756; under `O=C(O)CCC(=O)N1N=C(c2c(-c3ccccc3)c3cc(Cl)ccc3[nH]c2=O)CC1c1ccco1` (centres undefined), -0.219; under `COc1ccc(C(=O)CSc2nnc(-c3ccc(C)cc3)o2)cc1`, 2.18. Regarding `COc1nc(-c2ccccc2)ccc1-c1noc(-c2ccccc2F)n1`, the z-score is 0.0977. Under `O=C(Nc1ccc2c(c1)OCO2)N1CCN(C/C=C/c2ccccc2)CC1` stands -0.663; under `Cc1ccc2c(c1)/C(=N/OS(=O)(=O)c1ccccc1)CCS2`, -0.0781. Under `COc1cccc(NC(=O)NCCCSC2CCCCC2)c1` stands 4.47 (active); under `CC(C)NC(=O)CSCc1c(Cl)cccc1Cl`, -0.342. Under `COc1cc2cc(C(N)=O)c(N)nc2cc1OC` stands -0.0702; under `CC1(C)CC(NS(=O)(=O)c2ccc(S(=O)(=O)N3CCOCC3)cc2)CCO1` (centres undefined), 2.05.

`O=C(COC(=O)c1ccccc1C(=O)c1ccccc1)NCCc1ccc(Cl)cc1Cl` returned a z-score of -0.0656. Under `CCc1cc(C(=O)NNC(=S)NCc2ccccc2)cs1` stands 0.0336; under `COC(=O)c1cccc(-n2c(C)cc(C=O)c2C)c1`, -0.0226.

Compound `CCN1C(=O)/C(=C/c2ccc(N3CCCC3)cc2)NC1=S` showed a z-score of 1.3.

In the case of `COc1ccc(CNC(=O)CN(Cc2ccc(C)cc2)S(=O)(=O)c2ccc(Cl)cc2)cc1`, the z-score was 0.0059. Under `COc1cc(OC)cc(C(=O)NC(=S)Nc2ccc3c4c(cccc24)CC3)c1` stands 0.967.
